Reference: PubChem BioAssay (NCATS)
Where “and” joins values, the source holds several entries; their conditions need not be identical. Identical values can stand only once. Results filed as inconclusive are left out. Calls of active or inactive are those of the source. Unless noted, calls follow the shape of the dose curve; as a rule, active = well fitted curve in the direction sought with a large enough effect; inconclusive = small, poorly fitted or top-dose-only effect, or another doubt; inactive = no such curve, though single readings can be large; an effect the other way counts as inactive or inconclusive.

How the values were obtained:
[1] = target: Estrogen receptor (Homo sapiens) (UniProt P03372); assay: qHTS assay for small molecule antagonists of estrogen receptor alpha signaling (AID 588513; active = well fitted curve in the direction sought with a large enough effect in the signal ratio, with a control signal flat, not every such curve was filed as active; the % refers to the signal ratio; also: % is scaled to controls: 0 for no effect and ±100 for the full control effect)
Method in brief: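 ER-alpha-UAS-bla GripTite HEK 293 cells in medium with 2% charcoal/dextran-treated FBS were preincubated 4 h at 37 C, dosed with compound (1:2 titration), stimulated with 0.5nM 17-beta-estradiol for 18 h, then read by CCF4 beta-lactamase fluorescence.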

[2] = target: Peroxisome proliferator-activated receptor gamma (Homo sapiens) (UniProt P37231); assay: qHTS assay for small molecule agonists of peroxisome proliferator-activated receptor gamma signaling (AID 588536; active = well fitted curve in the direction sought with a large enough effect in the signal ratio, with a control signal flat, not every such curve was filed as active; the % refers to the signal ratio;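 also: 0% = DMSO basal wells and 100% = rosiglitazone at 2 µM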)
Method in brief: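 Cells were plated and held 6–6.5 h at 37 C, then compounds were added as a titration series. After a further 16 h, CCF4 dye was loaded for 2 h at room temperature and emission at 460/530 nm recorded.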

[3] = target: Peroxisome proliferator-activated receptor gamma (Homo sapiens) (UniProt P37231); assay: qHTS assay for small molecule antagonists of peroxisome proliferator-activated receptor gamma signaling (AID 588537; active = well fitted inhibition curve with a large enough effect in the signal ratio, with a control signal flat, not every such curve was filed as active; the % refers to the signal ratio;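 also: reporter cells co-stimulated with 50 nM rosiglitazone agonist during compound treatment; % of control where 0% means no effect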)
Method in brief: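 Compounds are tested as concentration series for inhibition of rosiglitazone-driven (50 nM) reporter expression in GeneBLAzer PPAR-gamma-UAS-bla HEK293 cells. After 16 h at 37 C, CCF4 substrate is added for 2 h at room temperature and blue/green fluorescence is measured.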

[4] = qHTS assay for small molecule agonists of retinoid X receptor alpha signaling (AID 588544; calls by dose curve;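 as to activation: 0% = DMSO basal wells and 100% = reference agonist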); conditions: HEK293T RXRa-UAS-bla, beta-lactamase reporter, 18 h; 530 nm emission
[5] = target: Retinoic acid receptor RXR-alpha (Homo sapiens) (UniProt P19793); assay: as above
[6] = target: Thyroid hormone receptor beta (Homo sapiens) (UniProt P10828); assay: qHTS assay for small molecule agonists of thyroid hormone receptor beta signaling (AID 588545; calls by dose curve;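 also: 0% = DMSO only and 100% = 10 nM T3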)
Method in brief: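 TR-UAS-bla-GripTite HEK 293 cells in medium with 2% charcoal/dextran FBS, 0.1 mM NEAA and 1 mM sodium pyruvate were treated with titrated compounds for 18 hrs at 37 C. Beta-lactamase reporter was read with CCF4 dye (ex 405, em 460/530 nm); EC50 from Hill fits.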

[7] = qHTS assay for small molecule antagonists of retinoid X receptor alpha signaling (AID 588546; active = well fitted inhibition curve with a large enough effect in the signal ratio, with a control signal flat, not every such curve was filed as active; the % refers to the signal ratio;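 also: cells stimulated with 9-cis-retinoic acid as agonist; % is scaled to controls: 0 for no effect and ±100 for the full control effect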); conditions: HEK293T RXRa-UAS-bla, beta-lactamase ratio, antagonist mode; measured here: W530 green channel, cytotoxicity proxy
Method in brief: (§1)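 Beta-lactamase reporter inhibition, read as CCF4 fluorescence ratio (ex 405, em 460/530 nm) after 2 h at RT. HEK293T UAS-bla cells, 2500/well, were stimulated with 9-cis-RA at 500 or 100 nM final alongside test compound for 18 h at 37 C.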

[8] = target: Retinoic acid receptor RXR-alpha (Homo sapiens) (UniProt P19793); assay: as above; conditions: HEK293T RXRa-UAS-bla, beta-lactamase ratio, antagonist mode
Method in brief: as §1

[9] = target: Thyroid hormone receptor beta (Homo sapiens) (UniProt P10828); assay: qHTS assay for small molecule antagonists of thyroid hormone receptor beta signaling (AID 588547; active = well fitted inhibition curve with a large enough effect in the signal ratio, with a control signal flat, not every such curve was filed as active; the % refers to the signal ratio;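 also: cells stimulated with 0.4 nM T3 agonist during compound exposure; series mostly up to about 77 µM; % is scaled to controls: 0 for no effect and ±100 for the full control effect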); conditions: TR-UAS-bla HEK293, beta-lactamase ratio, antagonist mode, 18 h
Method in brief: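 TR-UAS-bla GripTite HEK293 cells in 2% charcoal/dextran FBS medium were preincubated 4 h at 37 C, given compound (0.59 nM to 92 uM) plus 0.4 nM T3 (final) for 18 h, then CCF4 for 2 h at RT; Hill fit gave IC50.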

[10] = qHTS assay for small molecule activators of the p53 signaling pathway (AID 651743; active = well fitted activation curve with a large enough effect in the signal ratio, not every such curve was filed as active; the % refers to the signal ratio; also: series mostly up to about 92 µM; % of control where 0% means no effect); conditions: HCT-116 p53RE-bla, beta-lactamase FRET ratio, 16 h; activation: stronger effect = higher value
Method in brief: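 Agonist-mode quantitative HTS in HCT-116 cells carrying a p53-response-element beta-lactamase reporter; 16 h compound treatment at 37 C, then FRET substrate loading for 2 h at room temperature and fluorescence read.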

[11] = qHTS assay for small molecule activators of the nuclear factor-kappa B (NF-kB) signaling pathway (AID 651749; active = well fitted activation curve with a large enough effect in the signal ratio; the % refers to the signal ratio; also: series mostly up to about 77 µM; % of control where 0% means no effect); conditions: NF-kB-bla ME-180 cells, beta-lactamase FRET ratio, 16 h; activation: stronger effect = higher value
Method in brief: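 Human ME-180 cervical cells with an NF-kB-bla construct; compounds added via 23 nL pin transfer, DMSO as vehicle; incubation 16 hr. Reporter activity measured by FRET disruption.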

[12] = qHTS assay for environmental chemicals that activate the Aryl hydrocarbon Receptor (AhR) signaling pathway (AID 651777); conditions: 1A2-DRE human hepatoma cells, luciferase, 24 h; activation: stronger effect = higher value; also: nearly all actives have a fitted effect of over 15% in size; also: potency is read from the fitted curve at half-maximal effect; as to activation: % of control where 0% means no effect
Method in brief: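 Following a 24 hr incubation with test chemicals at 37 C and 5% CO2, 1A2-DRE human hepatoma cells received One-Glo reagent; after 30 min at room temperature, luciferase output reflected CYP1A2 induction via AhR.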

[13] = target: Peroxisome proliferator-activated receptor alpha (Homo sapiens) (UniProt Q07869); assay: qHTS assay for small molecule agonists of the peroxisome proliferator-activated receptor alpha (PPARalpha) signaling pathway (AID 651778); conditions: PathHunter PPARalpha complementation, chemiluminescence, 6 h; max response: stronger effect = higher value; also: % of control where 0% means no effect
Method in brief: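 Cells plated at 2,000/well and held overnight at 37 C, 5% CO2, then compound added by pin tool for 6 hr; after PathHunter detection reagent and 60 min at room temperature, chemiluminescence from enzyme complementation was read.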

[14] = qHTS assay for small molecule agonists of the antioxidant response element (ARE) signaling pathway measured by Nrf2-dependant transcriptional activity - cell viability counter screen (AID 720653; active = well fitted curve in the direction sought with a large enough effect in the repeat runs; an effect the other way counts as inactive or inconclusive; also: % is scaled to controls: 0 for no effect and ±100 for the full control effect); conditions: ARE-bla HepG2 viability, CellTiter-Glo ATP luminescence, 16 h; max response: stronger effect = lower value
Method in brief: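 ARE-bla HepG2 cells (2,000/well) rested 5 hrs at 37C/5% CO2, then exposed to compounds in DMSO for 16 hrs. Viability was read in the same wells as intracellular ATP by luminescence, 30 min at room temperature after reagent addition.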

[15] = qHTS assay for cell viability of HEK293 cells (AID 743288); conditions: ATP luminescence (CellTiter-Glo), 18 h; max response: stronger effect = lower value; also: % is scaled to controls: 0 for no effect and ±100 for the full control effect; nearly all actives have a fitted effect of over 50% in size
Method in brief: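 After 18 h compound exposure at 37 C, parental HEK293 cells (2,000/well) are lysed with CellTiter-Glo and luminescence is read following 30 min at room temperature.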

[16] = qHTS assay for cell viability of the p53RE-bla HCT-116 cell line (AID 743292); also: % is scaled to controls: 0 for no effect and ±100 for the full control effect; nearly all actives have a fitted effect of over 55% in size
Method in brief: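 After plating at 4,000 cells per well and a 5 h rest at 37 C, HCT-116 cells carrying p53RE-bla received test chemicals in DMSO. Sixteen hours later at 37 C, CellTiter-Glo was added and luminescence recorded following 30 min at room temperature.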

[17] = target: Nuclear receptor subfamily 1 group I member 2 (Rattus norvegicus) (UniProt Q9R1A7); assay: qHTS assay for small molecule activators of the rat pregnane X receptor (rPXR) signaling pathway (AID 651751; call rule not given here; also: 0% is about no effect); conditions: rPXR reporter cells, luciferase (One-Glo), 24 h
[18] = qHTS assay for small molecule activators of the human pregnane X receptor (PXR) signaling pathway (AID 720659; call rule not given here; also: 0% is about no effect)
[19] = target: Vitamin D3 receptor (Homo sapiens) (UniProt P11473); assay: qHTS assay for small molecule agonists of vitamin D receptor signaling (AID 588543; calls by dose curve;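 also: 0% = DMSO basal and 100% = reference agonist control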)
Method in brief: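 GeneBLAzer VDR-UAS-bla HEK293T cells in 2% charcoal-stripped FBS medium were dosed with compound titrations for 16 h at 37 °C; CCF4 β-lactamase readout (405 nm ex, 460/530 nm em). EC50 and efficacy from Hill fits, normalized to 50 nM calcitriol (100%) and DMSO (0%).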

[20] = qHTS assay for small molecule agonists of the antioxidant response element (ARE) signaling pathway measured by Nrf2-dependant transcriptional activity (AID 720636; active = well fitted curve in the direction sought with a large enough effect in the repeat runs; an effect the other way counts as inactive or inconclusive; also: potency is read from the fitted curve at half-maximal effect;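 as to activation: HepG2 cells with an ARE-driven luciferase reporter; % of control where 0% means no effect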)
Method in brief: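 ONE-Glo luminescence, read 30 min after reagent addition at room temperature, reflected ARE reporter activity in HepG2 cells that had been incubated with compound for 16 hr at 37 C in 1% dialyzed FBS.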

Chain of Nuclear receptor subfamily 1 group I member 2 (Rattus norvegicus) (Q9R1A7 whole entry, looked up): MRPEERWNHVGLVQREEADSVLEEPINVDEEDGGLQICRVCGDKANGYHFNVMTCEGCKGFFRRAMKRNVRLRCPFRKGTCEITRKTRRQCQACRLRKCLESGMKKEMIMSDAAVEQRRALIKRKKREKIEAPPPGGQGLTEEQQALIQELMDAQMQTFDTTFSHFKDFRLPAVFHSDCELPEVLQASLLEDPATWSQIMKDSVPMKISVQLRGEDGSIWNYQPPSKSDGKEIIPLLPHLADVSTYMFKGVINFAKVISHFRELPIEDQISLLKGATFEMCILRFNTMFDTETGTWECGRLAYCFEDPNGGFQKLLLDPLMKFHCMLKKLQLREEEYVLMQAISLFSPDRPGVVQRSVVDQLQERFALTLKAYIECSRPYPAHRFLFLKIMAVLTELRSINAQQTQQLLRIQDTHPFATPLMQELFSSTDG
Chain of Peroxisome proliferator-activated receptor gamma (Homo sapiens) (P37231 whole entry, looked up): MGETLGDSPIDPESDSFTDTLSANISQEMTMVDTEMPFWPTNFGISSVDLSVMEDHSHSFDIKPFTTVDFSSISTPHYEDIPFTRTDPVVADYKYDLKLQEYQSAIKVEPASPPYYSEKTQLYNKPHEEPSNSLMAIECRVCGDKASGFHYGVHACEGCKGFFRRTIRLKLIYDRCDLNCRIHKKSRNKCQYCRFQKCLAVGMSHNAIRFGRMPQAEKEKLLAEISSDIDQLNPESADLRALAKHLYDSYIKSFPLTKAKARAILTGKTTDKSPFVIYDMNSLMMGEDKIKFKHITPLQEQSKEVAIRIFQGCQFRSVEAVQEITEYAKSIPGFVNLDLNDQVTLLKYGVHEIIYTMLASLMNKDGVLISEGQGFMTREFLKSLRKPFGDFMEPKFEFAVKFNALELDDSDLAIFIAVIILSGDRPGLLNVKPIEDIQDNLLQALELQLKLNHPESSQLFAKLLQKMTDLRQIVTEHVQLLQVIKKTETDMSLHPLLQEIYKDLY
Chain of Thyroid hormone receptor beta (Homo sapiens) (P10828 whole entry, looked up): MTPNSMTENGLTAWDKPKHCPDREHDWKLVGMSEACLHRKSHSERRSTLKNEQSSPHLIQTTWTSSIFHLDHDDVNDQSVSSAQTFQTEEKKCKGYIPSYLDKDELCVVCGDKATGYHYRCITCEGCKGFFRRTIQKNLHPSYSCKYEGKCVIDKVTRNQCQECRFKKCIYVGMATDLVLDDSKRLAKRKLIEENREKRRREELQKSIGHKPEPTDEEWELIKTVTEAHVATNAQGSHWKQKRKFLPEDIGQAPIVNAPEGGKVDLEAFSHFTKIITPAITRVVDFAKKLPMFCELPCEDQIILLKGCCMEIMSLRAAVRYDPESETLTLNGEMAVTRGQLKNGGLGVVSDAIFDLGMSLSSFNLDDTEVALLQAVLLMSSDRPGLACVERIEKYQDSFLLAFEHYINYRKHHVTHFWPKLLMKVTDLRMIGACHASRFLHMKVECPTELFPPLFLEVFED
Chain of Estrogen receptor (Homo sapiens) (P03372 whole entry, looked up): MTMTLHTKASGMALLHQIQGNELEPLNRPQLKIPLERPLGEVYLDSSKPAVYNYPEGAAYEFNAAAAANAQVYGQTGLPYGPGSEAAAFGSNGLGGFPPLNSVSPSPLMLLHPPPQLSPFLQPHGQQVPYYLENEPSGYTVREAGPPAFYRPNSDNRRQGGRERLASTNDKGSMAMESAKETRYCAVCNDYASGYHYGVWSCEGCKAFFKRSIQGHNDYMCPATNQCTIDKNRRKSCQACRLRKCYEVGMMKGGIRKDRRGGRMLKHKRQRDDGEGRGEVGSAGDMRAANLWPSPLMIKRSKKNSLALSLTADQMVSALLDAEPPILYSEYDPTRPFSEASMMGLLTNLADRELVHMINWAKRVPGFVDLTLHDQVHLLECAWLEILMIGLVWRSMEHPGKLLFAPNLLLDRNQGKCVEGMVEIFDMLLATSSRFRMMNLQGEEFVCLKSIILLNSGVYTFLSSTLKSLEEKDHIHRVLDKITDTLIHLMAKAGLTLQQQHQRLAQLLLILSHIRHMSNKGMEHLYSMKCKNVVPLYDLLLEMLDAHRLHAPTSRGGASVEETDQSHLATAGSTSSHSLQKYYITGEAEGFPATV
Chain of Retinoic acid receptor RXR-alpha (Homo sapiens) (P19793 whole entry, looked up): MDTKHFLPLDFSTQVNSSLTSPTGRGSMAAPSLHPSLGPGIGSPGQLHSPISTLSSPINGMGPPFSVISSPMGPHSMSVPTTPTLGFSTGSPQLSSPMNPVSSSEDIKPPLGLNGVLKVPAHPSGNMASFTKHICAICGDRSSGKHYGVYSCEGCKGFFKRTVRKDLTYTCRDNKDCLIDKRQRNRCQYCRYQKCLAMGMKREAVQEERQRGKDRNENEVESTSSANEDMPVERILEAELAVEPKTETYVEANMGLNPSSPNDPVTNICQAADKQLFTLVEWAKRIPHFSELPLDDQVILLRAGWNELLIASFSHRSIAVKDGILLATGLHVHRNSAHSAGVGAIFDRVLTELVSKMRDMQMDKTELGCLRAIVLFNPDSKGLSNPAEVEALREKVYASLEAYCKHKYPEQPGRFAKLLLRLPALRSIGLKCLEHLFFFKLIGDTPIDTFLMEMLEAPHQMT
Chain of Vitamin D3 receptor (Homo sapiens) (P11473 whole entry, looked up): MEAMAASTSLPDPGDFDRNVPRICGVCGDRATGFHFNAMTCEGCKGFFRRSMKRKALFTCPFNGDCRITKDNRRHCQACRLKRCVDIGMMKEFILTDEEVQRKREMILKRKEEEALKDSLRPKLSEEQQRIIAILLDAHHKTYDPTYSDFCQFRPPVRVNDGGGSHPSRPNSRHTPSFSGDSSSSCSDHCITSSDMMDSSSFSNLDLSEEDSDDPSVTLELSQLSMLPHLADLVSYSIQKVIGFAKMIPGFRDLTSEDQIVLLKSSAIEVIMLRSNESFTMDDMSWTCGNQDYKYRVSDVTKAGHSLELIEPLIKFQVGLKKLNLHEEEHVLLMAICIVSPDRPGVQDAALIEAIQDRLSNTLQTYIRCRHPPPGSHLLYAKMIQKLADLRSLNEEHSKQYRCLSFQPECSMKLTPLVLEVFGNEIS
Chain of Peroxisome proliferator-activated receptor alpha (Homo sapiens) (Q07869 whole entry, looked up): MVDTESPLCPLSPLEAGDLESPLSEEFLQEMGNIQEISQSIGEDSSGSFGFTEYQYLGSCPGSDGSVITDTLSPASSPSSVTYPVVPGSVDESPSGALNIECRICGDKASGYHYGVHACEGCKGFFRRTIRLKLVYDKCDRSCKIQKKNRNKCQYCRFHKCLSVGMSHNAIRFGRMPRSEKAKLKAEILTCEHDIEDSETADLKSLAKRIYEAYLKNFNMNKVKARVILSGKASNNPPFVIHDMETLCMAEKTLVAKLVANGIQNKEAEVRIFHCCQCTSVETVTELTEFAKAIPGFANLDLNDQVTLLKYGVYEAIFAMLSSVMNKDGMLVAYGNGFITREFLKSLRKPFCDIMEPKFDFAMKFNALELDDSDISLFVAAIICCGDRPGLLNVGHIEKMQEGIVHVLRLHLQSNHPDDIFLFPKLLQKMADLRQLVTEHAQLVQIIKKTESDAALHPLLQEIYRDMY

CC(C)(C)c1cccc(C(C)(C)C)c1O
-8.93%: max response [4]
-10.7%: max response [7]
inactive: Potency [1] | outcome [2] | Potency [3] | Potency [5] | Potency [6] | max response [8] -0.1% | activity change % (negative = inhibition) [9] 16.3% | activation [10] -0.526% | activation [11] -0.872% | activation [12] 0.241% | max response [13] -2.21% | max response [14] -3.7% | max response [15] 0.51% | Potency [16] | max response [17] 0.577% | outcome [18]

Cc1ccc(N=Nc2c(O)ccc3ccccc23)c(C)c1
active: Potency [12] 31.6 µM | Potency [20] 10.9 µM
inactive: Potency [1] | outcome [2] | Potency [3] | outcome [19] | Potency [6] | max response [8] -32% | activity change % (negative = inhibition) [9] 9.11% | activation [11] 6% | max response [13] 0.784% | max response [14] -17.4% | max response [15] -21.3% | Potency [16] | max response [17] 13.1%
-15.2%: max response [7]

CCCCCCCCC(=O)O
-8.04%: max response [7]
-21.9%: max response [4]
inactive: Potency [1] | Potency [5] | max response [8] -41.9% | activity change % (negative = inhibition) [9] 3.07% | activation [10] 4.29% | activation [12] 2.74% | max response [13] 1.35% | Potency [20] | max response [14] -7.02% | max response [15] -14.6% | Potency [16] | max response [17] -1.4% | outcome [18]

CCCCCCCCCCO
inactive: Potency [1] | outcome [2] | Potency [3] | outcome [19] | Potency [5] | Potency [6] | max response [8] 6.68% and -9.14% | activity change % (negative = inhibition) [9] 16.6% and -15.4% | activation [10] 1.66% and 2.49% | activation [11] -0.272% and -0.916% | activation [12] -1.2% and 0.559% | max response [13] -0.236% and 5.87% | Potency [20] | max response [14] -7.77% and 2.22% | max response [15] -9.96% and -5.95% | Potency [16]
-1.67% and -3.39%: max response [7]
-3.16% and -6.7%: max response [4]

Cn1sccc1=O
inactive: Potency [1] | outcome [2] | outcome [19] | max response [8] 7.99% | activity change % (negative = inhibition) [9] -11.2% | activation [12] -0.202% | max response [13] -2.31% | Potency [20] | max response [15] -4.03%
-13.8%: max response [7]

C[Si]1(C)O[Si](C)(C)O[Si](C)(C)O[Si](C)(C)O[Si](C)(C)O1
-18.1%: max response [4]
-10.4%: max response [7]
inactive: Potency [1] | outcome [2] | Potency [3] | outcome [19] | Potency [5] | Potency [6] | max response [8] 2.84% | activation [10] 1.25% | activation [11] -6.08% | activation [12] 0.106% | max response [13] -3.04% | Potency [20] | max response [15] -11.9% | Potency [16] | max response [17] -3.44% | outcome [18]

C=C[Si](OCCOC)(OCCOC)OCCOC
-7.07%: max response [4]
inactive: Potency [1] | outcome [2] | Potency [5] | Potency [6] | max response [8] 2.22% | activation [10] -3.03% | activation [12] 0.581% | max response [13] -0.929% | Potency [20] | max response [15] -9.27% | Potency [16] | max response [17] 1.26% | outcome [18]
-8.04%: max response [7]
